An excerpt weighted towards active compounds, which were near 19% of everything screened.
SARS PLpro yeast: SARS-CoV PLP inhibition in yeast; Potency, µM (highest dose often 32.9 µM), without a hit: top-dose activity, positive = growth rescue, actives largely listed as activators; hit rate 0.19% among 330,000; AID 485353; S. cerevisiae expressing SARS-CoV PLpro, growth rescue; calls by dose curve; further: potency means the concentration at half of the fitted maximal effect; 0% is about no effect; nearly all actives have a fitted effect of over 55% in size
Pf growth 96h: inhibits malaria parasite growth, 96 h. P. falciparum luciferase reporter growth, 96 h. Potency, µM (highest dose often 28.7 µM), inactives show at the highest dose activity change, negative = inhibition, actives largely listed as inhibitors. hit rate 6.9% among 320,000; further: potency means the concentration at half of the fitted maximal effect; on the % scale 0 is the no-effect control and ±100 the full control effect
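Readout is luminescence from an integrated firefly luciferase in P. falciparum. Red cells, 2% hematocrit and 0.05% parasitemia final, were cultured with compound through two parasite generations (96 hours) at 37 C, 5% CO2.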
AMA1-RON2 inh: inhibitors of Plasmodium falciparum AMA1-RON2 interaction | AlphaScreen AMA1-biotinylated RON2 peptide binding | Potency, µM (highest dose often 58.2 µM), without a hit: top-dose activity change, negative = inhibition, actives largely listed as inhibitors | hit rate 0.2% among 360,000 | AID 720542;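 further: potency means the concentration at half of the fitted maximal effect; 0% = vehicle wells and -100% = peptide control; nearly all actives have a fitted effect of over 45% in size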
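AMA1 (3D7) with his tag at 25 nM final met compounds first, then biotinylated RON2 peptide at 25 nM; detection used donor plus acceptor beads, 10 µg/mL apiece, read by AlphaScreen after 30 min at room temperature.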
Pf growth 48h: inhibits P. falciparum growth in the first generation, 48 h. P. falciparum luciferase growth in erythrocytes, 48 h. Potency, µM (doses to about 28.7 µM), inactives show at the top dose activity change, negative = inhibition, usual class: inhibitors. hit rate 5.9% among 310,000. AID 504832; further: potency means the concentration at half of the fitted maximal effect; on the % scale 0 is the no-effect control and ±100 the full control effect
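Compounds are pin-transferred into medium, infected erythrocytes (2% hematocrit, 0.1% parasitemia final) are added, and plates sit one parasite generation at 37 C in 5% CO2. Detection reagent is then added and luminescence measured.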
Cycloheximide cs: counter-screen hit for Shiga toxin inhibitors, cycloheximide; AID 2314; cell reporter, cycloheximide protein synthesis inhibition counterscreen; hit rate 12% among 300,000; max response, %; in the data active means max response mostly above about 13%, no sharp cut-off; inactive means mostly below about 14%; further: read at 38.3 µM for the half of the compounds with a filed dose; 0% is about no effect
Shiga inhibitor: Shiga toxin inhibition; AID 2315; Vero cells, Shiga toxin protein synthesis inhibition reporter; inhibition, % at 38.7 µM; hit rate 9.2% among 290,000; in the data active means inhibition mostly above about 28%, no sharp cut-off; inactive means mostly below about 43%; further: 0% is about no effect
An asterisk follows results filed as active; ? = inconclusive; . = no result shown; [ ] = remark or other dose. Unless noted, the call rests on the fitted dose curve; in most records, active means well fitted curve in the direction sought with a large enough effect; inconclusive means small, poorly fitted or top-dose-only effect, or another doubt; inactive means no such curve, though single readings can be large; an effect the other way counts as inactive or inconclusive.

SMILES | SARS PLpro yeast | Pf growth 96h | AMA1-RON2 inh | Pf growth 48h | Cycloheximide cs | Shiga inhibitor
NS(=O)(=O)c1cccc(NC(=O)c2cc3ccccc3o2)c1 | 0.9% | 56.5% | -31.9% | 26.3% | 25.1* | 56.1*
CSc1nc2c(cnn2-c2ccccc2)c(=O)n1N | -0.7% | -27.2%[5.75 µM] | 13.2% | 230.0% | 28.0* | 91.2*
CC(=O)Nc1c(C(=O)O)[nH]c2ccccc12 | -5.1% | 10.4µM* | -2.8% | 6.5% | 1.1 | -1.3
COc1ccc(-c2csc(C(O)c3ccc(F)c(OC)c3)n2)cn1 (stereo not drawn) | . | . | 5.0% | . | . | .
CCN1C(=O)[C@H]2[C@@H](c3ccc(-c4ccc(F)cc4)c(OC)c3)N[C@@](Cc3ccccc3)(C(=O)OC)[C@H]2C1=O | -1.5% | . | 3.7% | . | . | .
CC(C)(C)NC(=O)C(c1ccc(C#N)cc1)n1c(=O)c(-c2cc3ccccc3[nH]2)nc2ccccc21 (stereo not drawn) | . | . | 41.2% | . | . | .
CCN1C(=O)[C@H]2[C@@H](c3ccc(-c4ccccc4)c(OC)c3)N[C@@](Cc3ccccc3)(C(=O)OC)[C@H]2C1=O | -0.6% | 0.657µM* | 12.4% | 1.85µM* | . | .
CC(=O)Nc1ccc(C(=O)NNC(=O)c2cccs2)cc1 | 24.4% | ? | 0.3% | 33.2% | 7.5 | -11.6
O=C(N/N=C/C1CC2C=CC1C2)c1ccccc1O (stereo not drawn) | -0.3% | 19.7% | 93.4% | -13.2% | 39.9* | 68.3*
O=C(O)c1ccc(Nc2nc(-c3cc4ccccc4oc3=O)cs2)cc1O | 0.8% | -7.9% | 3.6% | 27.7% | 14.4 | 20.0
CCOc1ccccc1NC(=O)c1ccc2c(c1)C(=O)N(CC1CCCO1)C2=O (stereo not drawn) | 4.7% | 14.7µM* | 1.3% | 42.3% | 3.6 | 9.2
CC(C)c1ccc(S(=O)(=O)/N=C2/C=CC(=O)c3ccccc32)cc1 | -5.7% | 58.0% | . | 8.28µM* | 15.3 | 5.7
COc1ccc(NS(=O)(=O)c2cc(NC(=O)c3ccc(C)o3)ccc2N2CCCCC2)cc1 | 14.3% | ? | -4.5% | 9.28µM* | -2.3 | -7.2
O=C(O)c1ccc(CSc2nnc(COc3ccccc3)o2)cc1 | 0.1% | 29.7% | -13.5% | 11.8% | -4.8 | -15.4
CCOC(=O)c1c(-n2c(C)cc(/C=C3\C(=O)NC(=O)N(C)C3=O)c2C)sc2c1CCCC2 | ? | 3.7µM* | 3.8% | ? | -1.7 | -23.1
COC(=O)/C=C/C(=O)N1CCN(c2ccccc2C)CC1 | -9.3% | 7.38µM* | -12.1% | -16.8% | 0.7 | 1.8
Clc1ccc(-c2csc3ncnc(Cl)c23)cc1 | -5.4% | ? | -1.6% | ? | -5.3 | -6.8
CCC(C)[C@H]1CNC(=O)C(=O)N1CCc1cccc2ccccc12 (stereo partly drawn) | . | . | -14.6% | . | . | .
CCON=O | . | 2.69µM* | . | -75.3% | . | .
CC1=C(C(=O)Nc2ccc(F)cc2)C(c2ccc(C)o2)C2=C(CC(C)(C)CC2=O)N1 (stereo not drawn) | 1.1% | ? | -11.9% | -24.3% | 5.4 | 9.3
CC(Cc1ccccc1)NCc1ccccc1O (stereo not drawn) | 4.7% | ? | 13.4% | ? | -2.5 | 19.5
COc1ccc(-c2cc(C(=O)Nc3ccc(C)c(C)c3)no2)cc1 | 3.0% | ? | -8.9% | 14.7% | -5.8 | 0.3
Cc1ccc(NC(=O)CSc2nc3[nH]ncc3c(=O)[nH]2)c(C)c1 | -0.3% | 11.5% | 2.9% | -7.5% | 5.4 | 38.2
CC(C)Sc1nc2c(cnn2-c2ccccc2)c(=O)[nH]1 | 5.7% | 39.7% | -2.5% | 1.7% | -0.9 | -4.1
COc1ccc(NC(=O)Cc2nn(C)c(=O)c3ccccc23)c2ncccc12 | -3.0% | . | . | . | -2.6 | -9.8
SMILES | SARS PLpro yeast | Pf growth 96h | AMA1-RON2 inh | Pf growth 48h | Cycloheximide cs | Shiga inhibitor
CSc1nsc(SCC(=O)Nc2ccc(C(=O)O)cc2)n1 | 2.2% | ? | 11.6% | -5.6% | -1.9 | -6.0
CC(C)(C)C1CCC(=O)N(CCOc2ccccc2)CC1 (stereo not drawn) | -4.8% | -27.6% | -1.4% | 52.2% | 27.5* | 43.0*
Cc1noc(N)c1C1(O)C(=O)Nc2c(Cl)cc(Cl)cc21 (stereo not drawn) | -1.6% | -3.1% | 19.1% | 1.4% | -1.4 | -7.4
COc1ccccc1CN(C)CC(=O)Nc1cccc(S(=O)(=O)N2CCCCC2)c1 | -22.7% | ? | 9.9% | 11.7µM* | . | .
CCCCc1noc(-c2c(-c3ccccc3Cl)noc2C)n1 | -6.0% | 8.9% | 75.6% | ? | 11.1 | 12.3
Cc1ccc(C)c(S(=O)(=O)NC(C)CCc2ccccc2)c1 (stereo not drawn) | -8.7% | 10.1% | 16.7% | 9.3% | -2.2 | 14.0
CC(=O)c1cccc(NC(=O)CSCc2ccccc2)c1 | -7.7% | 59.5% | 4.7% | 13.2% | 39.3* | 71.3*
CC(NC(=O)NC(N)=O)(C(F)(F)F)C(F)(F)F | -2.5% | 7.38µM* | 5.5% | 22.8% | -2.6 | -4.3
COC(=O)C1=C(C)NC2=C(C(=O)CCC2)C1c1ccc(-c2ccsc2C(=O)OC)o1 (stereo not drawn) | 1.8% | 11.7µM* | -1.5% | ? | 5.6 | -4.1
O=C(COc1ccc(Cl)cc1)OCCNC12CC3CC(CC(C3)C1)C2 | . | -23.9% | . | -10.7% | . | .
CCS(=O)(=O)Nc1c(C(=O)O)[nH]c2ccccc12 | -1.6% | 11.7µM* | -16.5% | -5.0% | -1.7 | 1.1
CCc1nc2ccc(C(=O)NCc3ccccc3OC)cn2c1N(C)Cc1ccc(N(C)C)cc1 | . | . | 14.1µM* | . | . | .
COc1ccc(CCNC(=O)CN(Cc2ccc(Cl)cc2)S(C)(=O)=O)cc1OC | -8.2% | 14.7µM* | 0.0% | 0.0% | -4.2 | -7.0
S=c1[nH]nc(-c2ccn[nH]2)n1-c1ccccc1Cl | -0.7% | -2.2% | 54.9% | 7.1% | 28.1* | 72.3*
C[N+]1(CCCOC(=O)C2(c3ccccc3)CCCC2)CCOCC1 | -7.2% | ? | -1.6% | 11.7µM* | -1.5 | -2.1
O=S(=O)(c1ccc(N2CCC(c3ccc(Cl)cc3)=N2)cc1)N(CCO)CCO | 1.7% | -60.9% | 23.6% | . | 3.5 | 4.0
CC(C)(CCC(=S)N1CCOCC1)C1CCCCC1 | 12.9% | 7.6% | 4.4% | 73.6% | 25.5* | 24.3
CC(C)(C)Nc1nc(SCC(=O)Nc2ccccc2)nc(N2CCOCC2)n1 | -0.9% | ? | -21.6% | 9.28µM* | 6.6 | 54.5
C#CCOCCOCCOCCNc1nc(N2CCN(C(=O)CCCCCCCCCCNC(=O)Cn3cc(C[C@@H](C)O)nn3)CC2)nc(N2CCN(C(=O)CCCCCCCCCCNC(=O)[C@H](CCCCN)n3cc(C[C@@H](C)CC)nn3)CC2)n1 | -0.6% | 0.465µM* | -25.2% | 0.329µM* | . | .
COc1ccccc1NC(=O)/C(C#N)=C/c1ccc(OCCN2CCOCC2)c(OC)c1 | -5.0% | 2.8% | 13.3% | 7.7% | 3.8 | 29.8
CC(=O)c1ccc(NC(=O)CN2CCOCC2)cc1 | 1.7% | 13.1µM* | -4.2% | 17.1% | -1.5 | -1.3
C/C(=C/c1ccccc1)C(=O)N1CCN(c2ccc(F)cc2)CC1 | 2.9% | 0.0% | -4.2% | -15.4% | -1.6 | -2.6
Cc1cc(C)n(-c2cc(C(=O)O)cc(C(=O)O)c2)n1 | 0.0% | ? | 0.0% | 9.2% | -1.9 | -20.6

High-throughput results deposited in PubChem BioAssay by National Center for Advancing Translational Sciences (NCATS).
